Activity calls are given as the source filed them.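 Rule for the calls, unless noted: active = inhibition at or above 50% at 10 µM; inactive = inhibition below 50%.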
Key:
[1] = inhibitors of TNFa-induced NFkB p65 translocation, primary screen, imaging, HUVEC, MLSMR starter and 10KST1 sets (AID 438;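 active = inhibition above 20% together with a positive visual image hit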;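 note: compound added about 3h40 before a 20 min TNFalpha stimulation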;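 for inhibition: signal is the nuclear over cytoplasmic p65 intensity ratio per well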); conditions: HUVEC TNFa-induced p65 nuclear translocation; cell count: measured here: nuclei count (cytotoxicity indicator), at 2.08 µM; inhibition: at 2 µM, stronger effect = higher value, 0% TNFa-plus-vehicle, 100% no-TNFa wells
[2] = reduction of polyQ htt aggregates in cells – imaging, exon1htt(103Q)mCFP cells, high-content imaging, primary screen (AID 483;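 active = visual image review flags a hit and inhibition of aggregation exceeds 20%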;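 note: compound exposure lasted 3 days before fixation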;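 for nuclei count: percent of the per-plate median nuclei count of sample wells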); conditions: exon1htt(103Q)mCFP cell line, aggregate imaging, at 2 µM; inhibition of aggregation: stronger effect = higher value; nuclei count: measured here: cell count, toxicity
[3] = endothelial E-selectin expression blockers – imaging, HUVEC, immunofluorescence, MLSMR starter and 10KST1 sets, primary screen (AID 487;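 active = visually confirmed hit in the image check and inhibition above 20%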;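 for inhibition: signal is fraction of cell area covered by stained E-selectin grains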;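 for nuclei count: 100% = median nuclei count of all wells on the same plate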); conditions: HUVEC TNFalpha-induced E-selectin immunofluorescence imaging, at 2 µM; inhibition: stronger effect = higher value; nuclei count: measured here: cell number, toxicity
[4] = target: Voltage-gated potassium channel subunit beta-2 (Rattus norvegicus) (UniProt P62483); assay: inhibitors of rat Kvbeta2 reductase activity – biochemical, NADPH fluorescence, primary screen (AID 622;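 active = fluorescence slope higher than the sample average by over 3 SD, cut at about -0.22 in these data, passing the limit was not always enough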;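 note: slope of raw intensity against log time taken from 70 to 1610 s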); conditions: recombinant KvBeta, 4-cyanobenzaldehyde reduction, at 10 µM, stronger effect = higher value
[5] = target: Voltage-gated potassium channel subunit beta-2 (Rattus norvegicus) (UniProt P62483); assay: enhancers of rat Kvbeta2 NADPH turnover – biochemical, NADPH fluorescence, primary screen (AID 623;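 active = NADPH fluorescence slope more negative than the mean of all samples by about 3 SD, 99.7% confidence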;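 note: fluorescence intensity change per second fitted from 20 to 320 s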); conditions: Recombinant KvBeta, NADPH fluorescence decrease slope, 10 min; at 10 µM; stronger effect = lower value
[6] = target: Alpha-2C adrenergic receptor (Homo sapiens) (UniProt P18825); assay: compounds altering alpha2C-coupled GIRK flux – cell-based, HEK293 alpha2C/GIRK1/2, thallium flux, primary screen (AID 624;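 active = fluorescence slope after compound addition differing from the mean of all screened samples at 99.7% confidence, in either direction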;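 note: slope of fluorescence ratio to pre-addition baseline per second over 15 to 24 s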); conditions: thallium flux BTC fluorescence, at 10 µM, actives lie on both sides
[7] = blockers of RIG-like receptor reporter activation – cell-based, Sendai virus stimulus, luciferase, 10K MLSCN set, TLR/RLR signaling modifier project, primary screen (AID 602276); conditions: HEK293 RL24 IRF3 luciferase reporter, at 10 µM, stronger effect = higher value;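 note: firefly luciferase from ISG56 promoter only with Renilla not read in this screen; 0% = Sendai virus plus DMSO and 100% = medium plus DMSO without virus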
[8] = TLR3 IRF3 reporter activation blockers – cell-based, poly I:C stimulus, luciferase, 10K MLSCN set, primary screen (AID 602277;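 active = inhibition of the reporter signal at or above 50%; inactive = inhibition below 50%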); conditions: HEK293-TLR3 RL24 IRF3 luciferase reporter, at 10 µM, stronger effect = higher value

Voltage-gated potassium channel subunit beta-2 (Rattus norvegicus), sequence (P62483 whole entry, looked up): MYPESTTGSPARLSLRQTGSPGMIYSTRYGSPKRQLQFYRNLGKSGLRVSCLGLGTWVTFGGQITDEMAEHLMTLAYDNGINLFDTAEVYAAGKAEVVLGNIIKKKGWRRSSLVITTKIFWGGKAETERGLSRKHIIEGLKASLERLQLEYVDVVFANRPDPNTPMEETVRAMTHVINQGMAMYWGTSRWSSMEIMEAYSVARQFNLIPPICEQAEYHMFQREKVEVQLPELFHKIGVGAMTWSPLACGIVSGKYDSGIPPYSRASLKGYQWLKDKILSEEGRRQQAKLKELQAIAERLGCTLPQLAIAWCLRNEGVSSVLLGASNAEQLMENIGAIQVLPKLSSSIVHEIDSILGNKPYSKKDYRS
Alpha-2C adrenergic receptor (Homo sapiens), sequence (P18825 whole entry, looked up): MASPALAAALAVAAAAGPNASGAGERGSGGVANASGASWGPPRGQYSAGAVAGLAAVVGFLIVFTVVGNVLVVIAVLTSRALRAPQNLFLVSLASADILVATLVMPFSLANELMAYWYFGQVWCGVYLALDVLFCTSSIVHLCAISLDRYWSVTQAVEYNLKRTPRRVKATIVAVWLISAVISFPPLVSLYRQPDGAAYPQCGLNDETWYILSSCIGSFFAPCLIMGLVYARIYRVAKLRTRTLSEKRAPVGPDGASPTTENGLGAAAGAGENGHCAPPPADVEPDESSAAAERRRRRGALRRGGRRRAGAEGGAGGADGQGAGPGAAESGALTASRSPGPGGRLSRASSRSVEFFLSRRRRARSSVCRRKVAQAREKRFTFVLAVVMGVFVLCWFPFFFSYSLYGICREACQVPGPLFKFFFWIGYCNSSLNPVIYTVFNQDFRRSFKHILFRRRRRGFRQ

SMILES	cell count [1]	inhibition [1]	inhibition of aggregation [2]	nuclei count [2] [%]	inhibition [3]	nuclei count [3] [%]	fluorescence slope [4]	NADPH fluorescence slope [5]	slope [6]	inhibition [7]	inhibition [8]
O=C(C1CCCN(S(=O)(=O)c2cnc[nH]2)C1)N1CCN(c2ccc(Cl)cc2)CC1 (stereo not drawn)	566	8% (inactive)	-31.8% (inactive)	103	-71.3% (inactive)	123	-0.523 (inactive)	3.4e-05 (inactive)	0.00672 (inactive)	-6.86% (inactive)	0.571% (inactive)
CCn1c2ccccc2c2cc(Nc3cc(C)nc4ncnn34)ccc21	513	8.5% (inactive)	7.5% (inactive)	3	-104% (inactive)	65.1	-0.527 (inactive)	7.4e-07 (inactive)	0.00558 (inactive)	68.5% (active)	87.2% (active)
CCS(=O)(=O)N1CCC(C(=O)NCCc2ccc(C)cc2)CC1	646	-10.6% (inactive)	2.7% (inactive)	81.2	-178% (inactive)	136	-0.596 (inactive)	1.4e-05 (inactive)	0.00666 (inactive)	-2.06% (inactive)	10.2% (inactive)
CCCCNC(=O)OCCNC(=O)NC	314	2.9% (inactive)	-7.8% (inactive)	100	-62.2% (inactive)	107	-0.317 (inactive)	-2.2e-05 (inactive)	0.00519 (inactive)	7.22% (inactive)	2.44% (inactive)
Cc1ccc(NC2=NCC(=O)N2c2ccc3c(c2)OCCO3)c(C)c1	463	-14.4% (inactive)	-2.6% (inactive)	116	-20.7% (inactive)	97.3	-0.498 (inactive)	-3.6e-05 (inactive)	0.00458 (inactive)	5.69% (inactive)	7.01% (inactive)
COc1ccc(-c2noc(-c3ccccc3C(=O)NCc3ccco3)n2)cc1	331	9.3% (inactive)	-16.3% (inactive)	77.4	-64.4% (inactive)	99.2	-0.592 (inactive)	-4.7e-05 (inactive)	0.00789 (inactive)	-8.85% (inactive)	-39.1% (inactive)
O=C(Cc1ccccc1)Nc1ccc(CN2CCOCC2)cc1	451	-5.4% (inactive)	-17.1% (inactive)	104	-2.9% (inactive)	107	-0.418 (inactive)	-3.3e-05 (inactive)	0.00462 (inactive)	-34% (inactive)	-71.3% (inactive)
O=S(=O)(Nc1ccccn1)c1ccc(Oc2ccccc2)cc1	248	-6.3% (inactive)	0.4% (inactive)	59.1	-2.9% (inactive)	93.8	-0.598 (inactive)	-1.6e-05 (inactive)	0.0052 (inactive)	16.9% (inactive)	20.6% (inactive)
CCOc1ccc(NS(=O)(=O)c2ccc(OCC(=O)N3CCCC3)cc2)cc1	422	-15.4% (inactive)	43.4% (active)	98.7	-56.1% (inactive)	169	-0.465 (inactive)	-4.2e-05 (inactive)	0.00531 (inactive)	8.25% (inactive)	13.9% (inactive)
COc1ccc(C(=O)NCC(=O)NC2=NCCS2)cc1	772	-11.6% (inactive)	-22.1% (inactive)	69.1	-43.6% (inactive)	106	-0.591 (inactive)	-5.5e-05 (inactive)	0.00756 (inactive)	5.81% (inactive)	28.4% (inactive)
COc1ccccc1S(=O)(=O)Cc1ccc(C(=O)NCCN2CCCCCC2)o1	522	13.4% (inactive)	15.2% (inactive)	91.6	9% (inactive)	81.1	-0.588 (inactive)	-3.5e-05 (inactive)	0.00667 (inactive)	11% (inactive)	39.3% (inactive)
COc1ccc(C2CC(C(F)(F)F)n3ncc(C(=O)NCc4cccnc4)c3N2)cc1OC (stereo not drawn)	313	0.3% (inactive)	8.9% (inactive)	57.1	8% (inactive)	91.9	-0.388 (inactive)	-3.2e-05 (inactive)	0.00287 (inactive)	5.88% (inactive)	20.9% (inactive)
O=C(CSc1nnnn1-c1ccc(Cl)cc1)NC(=O)Nc1ccc2c(c1)OCCO2	336	5.6% (inactive)	19.6% (inactive)	84.7	-86.5% (inactive)	120	-0.429 (inactive)	-3.6e-05 (inactive)	0.00808 (inactive)	-24.8% (inactive)	-57% (inactive)
CCCn1c(SCC(=O)Nc2ccccc2C(=O)OCC)nc2c1c(=O)n(C)c(=O)n2C	225	-9.1% (inactive)	-9.7% (inactive)	95.2	-4.8% (inactive)	77.3	-0.402 (inactive)	-3.8e-05 (inactive)	0.00524 (inactive)	4.88% (inactive)	5.62% (inactive)
CCCCC(NS(=O)(=O)c1ccc(OC)cc1)C(=O)O (stereo not drawn)	386	8.8% (inactive)	-16.5% (inactive)	108	-31.9% (inactive)	118	-0.448 (inactive)	-4e-05 (inactive)	0.0033 (inactive)	7.54% (inactive)	39% (inactive)
Cc1ccccc1NC(=O)CN1CCC(NC(=O)Nc2ccccc2)CC1	516	-1.9% (inactive)	25.9% (inactive)	68	-121% (inactive)	93	-0.292 (inactive)	-4.8e-05 (inactive)	0.00566 (inactive)	9.37% (inactive)	9.34% (inactive)
COCCNC(=O)C1CCCN(c2ncccn2)C1 (stereo not drawn)	648	7.5% (inactive)	5.6% (inactive)	100	98.1% (active)	76.1	-0.539 (inactive)	-6.8e-05 (inactive)	0.00583 (inactive)	14.2% (inactive)	20.8% (inactive)
CS(=O)(=O)N1CCCC(C(=O)NCc2ccccc2Cl)C1 (stereo not drawn)	636	-10.2% (inactive)	20.1% (inactive)	77.4	-124% (inactive)	97.8	-0.59 (inactive)	-1.1e-05 (inactive)	0.00562 (inactive)	3.11% (inactive)	8.19% (inactive)
O=C(CCS(=O)(=O)c1cccc2nsnc12)N1CCN(Cc2ccc3c(c2)OCO3)CC1	582	4.1% (inactive)	-47.2% (inactive)	53.4	-84.7% (inactive)	97.8	-0.533 (inactive)	-4.8e-05 (inactive)	0.00459 (inactive)	2.36% (inactive)	14.2% (inactive)
c1ccc(-c2ccccc2OCCn2cncn2)cc1	780	-12.5% (inactive)	22.9% (inactive)	112	-63.6% (inactive)	111	-0.485 (inactive)	-3e-05 (inactive)	0.00513 (inactive)	2.95% (inactive)	26% (inactive)
COC(=O)C1=C(C)n2nnnc2NC1c1ccc(Cl)cc1 (stereo not drawn)	340	3.6% (inactive)	-8.8% (inactive)	99.4	-119% (inactive)	80.4	-0.367 (inactive)	1.8e-05 (inactive)	0.00153 (inactive)	2.58% (inactive)	10.6% (inactive)
CN(C)c1ccc(NC(=O)c2cc3c(=O)n4ccccc4nc3n2C)cc1	216	-10.7% (inactive)	4.4% (inactive)	89	52.4% (inactive)	68.8	-0.572 (inactive)	-3.5e-05 (inactive)	0.00472 (inactive)	1.6% (inactive)	-86.3% (inactive)
CNC(=O)CN(c1ccc(C(C)C)cc1)S(C)(=O)=O	372	-0.8% (inactive)	-4.8% (inactive)	114	24.1% (inactive)	114	-0.397 (inactive)	1.3e-05 (inactive)	0.00372 (inactive)	11% (inactive)	35.7% (inactive)
COc1ccc(C(=O)N2CCCc3ccccc32)cc1	433	2.5% (inactive)	-1.4% (inactive)	107	4.7% (inactive)	110	-0.519 (inactive)	-8e-05 (inactive)	0.00477 (inactive)	7.26% (inactive)	5.78% (inactive)
Cc1cc(NS(=O)(=O)Cc2ccccc2)cc(C)c1OCC(=O)N1CCOCC1	323	-3.3% (inactive)	-14.1% (inactive)	86.8	-47.7% (inactive)	104	-0.478 (inactive)	-4.7e-05 (inactive)	0.00653 (inactive)	14.5% (inactive)	10.6% (inactive)
O=C(CCCNS(=O)(=O)c1ccccc1)NCc1ccco1	242	-6.9% (inactive)	22.9% (inactive)	80.7	27.9% (inactive)	80.8	-0.425 (inactive)	-1.4e-05 (inactive)	0.00453 (inactive)	12.9% (inactive)	10.4% (inactive)
CC1(C)CC(=O)C2=C(C1)OC(=O)C2(NC(=O)c1cccs1)C(F)(F)F (stereo not drawn)	607	-8.2% (inactive)	5.3% (inactive)	104	-9.5% (inactive)	85.7	-0.598 (inactive)	-4.5e-05 (inactive)	0.00633 (inactive)	1.37% (inactive)	15.7% (inactive)
CCOC(=O)Cn1c(=O)c(-c2ccccc2N)nc2ccccc21	620	-1.8% (inactive)	2.1% (inactive)	124	-50.2% (inactive)	116	-0.542 (inactive)	-3.7e-05 (inactive)	0.00661 (inactive)	12.3% (inactive)	33.1% (inactive)

From PubChem BioAssay
